These results are taken from PubChem BioAssay.

Records with an inconclusive call do not appear. Calls of active or inactive are those of the source. Unless noted, how the calls were made is not given here.

Assay [1] can be described thus: growth inhibition of DIPG glioma cells, dose response, cell-based, SU-DIPG-IV, MIPE4.0, CellTiter-Glo, qHTS (AID 1347063; cut-off not given, nearly all actives have AC50 up to about 30 µM;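 further: compound exposure lasted 48 hours before the viability readout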). The settings on record: SU-DIPG-IV viability, CellTiter-Glo ATP luminescence. (ATP-based viability assays read luminescence as a measure of living cells.)
Assay [2] in a line: modifiers of HSF1 nuclear foci, imaging, Selleck Cancer Library (AID 1347162; in the data active means plate-normalised HSF1 focus index below about 0.46). The settings on record: human cells, at 10 µM; SSMD: measured here: HSF1 foci SSMD mean; cell count: measured here: cell number; plate-normalised HSF1 focus index: stronger effect = lower value.
A short description of assay [3]: circadian clock period modulators, cell-based, LOPAC library, luminescence reporter (AID 2774).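 Further: values are relative to mean of DMSO wells on each plate.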 Conditions: circadian reporter cells, at 7 µM, actives lie on both sides.
For assay [4], the system named is Hepatitis C virus NS3 helicase. Nature of the assay: HCV NS3 helicase inhibitors, primary screen, biochemical, fluorescence polarization, LOPAC1280 library (AID 687035; in the data active means inhibition above about 37%). Conditions: Purified HCV NS3 helicase, Cy5-dT15 ssDNA binding fluorescence polarization; stronger effect = higher value; concentration not given here.
Assay [5] in a line: Cy5 fluorescence quenching or enhancement artefacts, artefact control for HCV NS3 helicase inhibitor project, biochemical, LOPAC1280 (AID 687037). Conditions: Cy5-DNA-NS3h complex fluorescence interference counterscreen. A general note: The purpose of a counterscreen is to sort out artefacts and off-target activity.
A short description of assay [6]: phospholipid biosynthesis inhibitors in animal cells, primary screen, cell-based, LOPAC library, screen 4 (AID 1347384). Conditions: phospholipid biosynthesis inhibition screen, at 10 µM.
A short description of assay [7]: growth inhibition of DIPG glioma cells, dose response, cell-based, SU-DIPG-XIII, MIPE5.0, CellTiter-Glo, qHTS (AID 1347064; cut-off not given, nearly all actives have AC50 up to about 23 µM). The settings on record: SU-DIPG-XIII viability, CellTiter-Glo ATP luminescence.
Assay [8] in a line: JHH-DIPG-1 glioma cell viability, MIPE5.0 library, CellTiter-Glo luminescence, qHTS (AID 1347067; cut-off not given, nearly all actives have AC50 up to about 26 µM;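 further: cells exposed to compound for 48 hours before readout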). Conditions: JHH-DIPG-1 glioma viability, CellTiter-Glo ATP luminescence.
A short description of assay [9]: LFS_MB_P medulloblastoma growth inhibition, cell-based, chromothripsis tumors, cisplatin or BGB combos (AID 1671449; in the data active means inhibition above about 80%;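 further: cells exposed for 96 hours; 0% = vehicle DMSO and 100% = killing by high DMSO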). Conditions: LFS_MB_P medulloblastoma cells.
A short description of assay [10]: HDN33 neuroblastoma growth inhibition, cell-based, chromothripsis tumors, cisplatin or BGB combos (AID 1671450; in the data active means inhibition above about 80%;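 further: cells exposed to compound for four days; 0% = vehicle DMSO and 100% = cell killing by high DMSO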). The settings on record: HDN33 neuroblastoma cells, stronger effect = higher value.
Assay [11] in a line: ICB984 medulloblastoma cell growth inhibition, synergistic combos for chromothripsis tumors, cisplatin or BGB combos (AID 1671451).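 Further: cells exposed for 96 hours before readout; 0% = vehicle DMSO and 100% = killing by high DMSO.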 Conditions: ICB984 medulloblastoma cells, drug combinations, stronger effect = higher value.
Assay [12] is described as follows: LFS_MB_1R medulloblastoma cell growth inhibition, synergistic combos for chromothripsis tumors, cisplatin or BGB combos (AID 1671452; in the data active means inhibition above about 80%;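 further: cells exposed for 96 hours before readout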). Conditions: LFS_MB_1R medulloblastoma cells, stronger effect = higher value.
Assay [13] can be described thus: HTB85 osteosarcoma cell growth inhibition, synergistic combos for chromothripsis tumors, BGB or cisplatin IC20 combos (AID 1671453; in the data active means inhibition above about 80%;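 further: cells exposed for 96 hours before readout; 0% = vehicle DMSO and 100% = high DMSO killing control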). Conditions: HTB85 osteosarcoma cells, drug combinations, stronger effect = higher value.
Assay [14] in a line: CRL2098 osteosarcoma cell growth inhibition, synergistic combos for chromothripsis tumors, BGB or cisplatin IC20 combos (AID 1671454; in the data active means inhibition above about 80%;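 further: cells exposed for 96 h before readout; 0% = vehicle DMSO and 100% = killing by high DMSO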). The settings on record: CRL2098 osteosarcoma cells, drug combinations, stronger effect = higher value.
Assay [15] in a line: MDA-MB-436 breast carcinoma cell growth inhibition, synergistic combos for chromothripsis tumors, BGB or cisplatin combos (AID 1671458).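 Further: cells exposed for 96 hours; 0% = vehicle DMSO and 100% = killing by high DMSO.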 Conditions: MDA-MB-436 breast carcinoma growth inhibition, drug combinations, stronger effect = higher value.
Assay [16] is described as follows: growth inhibition of BT084 medulloblastoma cells, cell-based, ICGC_MB145, cisplatin and BGB IC40 combos (AID 1671461; in the data active means inhibition above about 80%;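 further: cells exposed to drugs for 96 hours; 0% = vehicle DMSO and 100% = high DMSO full killing control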). Conditions: drug combinations, stronger effect = higher value.
The nature of assay [17]: growth inhibition of RCMB18 medulloblastoma cells, cell-based, cisplatin and BGB IC40 combos (AID 1671462; in the data active means inhibition above about 80%;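 further: cells exposed to compound for four days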). Conditions: stronger effect = higher value.
Assay [18] can be described thus: growth inhibition of CRL1545 osteosarcoma cells, cell-based, cisplatin and BGB IC20 combos (AID 1671464; in the data active means inhibition above about 80%;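 further: cells exposed to compound for 96 hours before readout; 0% = vehicle DMSO and 100% = high DMSO killing control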). Conditions: stronger effect = higher value.
The mark [19] stands for this setting: measured here: combination with BGB IC40, at 0.05 µM.
Where [20] appears, read: measured here: with BGB IC20 combination, at 0.5 µM.
The mark [21] stands for this setting: measured here: with cisplatin IC20 combination, at 0.5 µM.
Where [22] appears, read: measured here: combination with cisplatin, at 0.5 µM.

On to `CC1(CN2CCC(n3c(=O)[nH]c4ccccc43)CC2)OCc2ccccc2-n2cccc21` (centres undefined), for which the compound was called inactive in assay [1]. Also, in assay [2], the SSMD amounted to 2.84, the cell count worked out at 7080 and the plate-normalised HSF1 focus index is 1.16 (inactive).

The term inhibition denotes the relative decrease from the control value, in per cent. On to `CC(C)C(=O)c1c(C(C)C)nn2ccccc12`, for which, in assay [3], the period change is -0.095 h (inactive). In addition, in [4], the inhibition was -1% (inactive). For the same compound, the fluorescence ratio (interference) in assay [5] is 1 (inactive). Further, in [6], the outcome was inactive.

As for `Cn1ccc2cc3c(cc21)CCN3C(=O)Nc1cccnc1`, the period change in assay [3] is 0.355 h (inactive). Further, in assay [4], the inhibition is -3% (inactive). Further, in [5], the fluorescence ratio (interference) is 0.9 (inactive). In addition, the outcome in [1], in [7], in assay [8] and in [6] was inactive.

With `COCC(=O)O[C@]1(CCN(C)CCCc2nc3ccccc3[nH]2)CCc2cc(F)ccc2[C@@H]1C(C)C`, the period change in assay [3] was -0.16 h (inactive). For the same compound, the inhibition in assay [4] was -2% (inactive). In assay [5], the fluorescence ratio (interference) was 1 (inactive). In addition, the compound was classed as inactive in [6].

With `CN(C(=O)c1c(O)c2ccccc2n(C)c1=O)c1ccccc1`, the compound was classed as inactive in assay [8].

For `Cc1ccc(=O)n(-c2ccccc2)c1`, the period change in assay [3] is -0.085 h (inactive). Besides, the inhibition in assay [4] was -4% (inactive). The fluorescence ratio (interference) in assay [5] was 1 (inactive). In addition, the outcome in assay [6] was inactive.

Take `C[C@@H](CN1CC(=O)NC(=O)C1)N1CC(=O)NC(=O)C1`: the compound was classed as inactive in assay [1] and in assay [7]. The inhibition in assay [9] (at 0.5 µM, stronger effect = higher value) is -25.4% (inactive); in assay [9] (measured here: combination with BGB IC20, at 0.005 µM) it was 7.12%; in [9] (measured here: combination with BGB IC40, at 0.005 µM) it was 4.81%; in assay [9] (setting [19]), -36.6%; in assay [9] (measured here: combination with cisplatin, at 0.5 µM, stronger effect = higher value), -24.5%; in assay [9] (measured here: combination with cisplatin, at 5 µM, stronger effect = higher value), -14.8%. Besides, the inhibition was 79.1% in [10] (BGB combo, at 5 µM); -24% (inactive) in assay [10] (at 0.5 µM); -19.4% in assay [10] (cisplatin combo, at 5 µM); -11.3% in assay [10] (setting [20]); -36.9% in assay [10] (setting [21]); 13.8% in assay [10] (single agent, at 5 µM). In addition, the inhibition in assay [11] (BGB IC20 combo, at 0.005 µM) is -2.91%; in [11] (BGB IC40 combo, at 0.005 µM) it was -23%; in [11] (BGB IC40 combo, at 0.05 µM), 11.5%; in assay [11] (at 0.5 µM) it was -30.5% (inactive); in assay [11] (cisplatin combo, at 0.05 µM), 8.27%; in assay [11] (cisplatin combo, at 0.5 µM), -19.9%. Further, the inhibition in assay [11] (cisplatin combo, at 5 µM) is -27.8%; in [11] (measured here: 5 uM single agent, at 5 µM), -8.08%; in assay [12] (at 0.5 µM), -13.2% (inactive); in assay [12] (setting [19]), -25.5%; in assay [12] (setting [22]) it was -32.2%; in assay [12] (measured here: combination with cisplatin, at 5 µM), -35.9%. Further, the inhibition in [13] (at 0.5 µM) was -26.1% (inactive); in assay [13] (measured here: with BGB IC20, at 0.5 µM), -21.1%; in [13] (measured here: with BGB IC20, at 5 µM), -21.1%; in assay [13] (measured here: with cisplatin IC20, at 0.5 µM), -39.6%; in assay [13] (measured here: with cisplatin IC20, at 5 µM), -43.4%; in assay [13] (single agent, at 5 µM), -10%. Also, the inhibition was -49.6% (inactive) in [14] (at 0.5 µM); -22.2% in assay [14] (measured here: combination with BGB at IC20, at 0.5 µM); -110% in assay [14] (measured here: combination with cisplatin at IC20, at 0.5 µM); -7.66% (inactive) in assay [15] (at 0.5 µM); 2.41% in assay [15] (measured here: BGB combination, at 0.5 µM); -3.41% in assay [15] (measured here: BGB combination, at 5 µM). Besides, the inhibition in [15] (measured here: cisplatin combination, at 0.5 µM) was -18.8%; in assay [15] (measured here: cisplatin combination, at 5 µM), -28.2%; in assay [16] (at 0.5 µM), -9.97% (inactive); in [16] (cisplatin combination, at 0.5 µM) it was -43.1%; in [16] (cisplatin combination, at 5 µM) it was -2.65%; in assay [16] (measured here: BGB IC40 combination 0.05 uM, at 0.05 µM), 19.5%. Also, the inhibition is -11.9% in assay [16] (single agent, at 5 µM); -20.1% (inactive) in assay [17] (at 0.5 µM); -55.6% in assay [17] (cisplatin combo, at 5 µM); -8.51% in assay [17] (measured here: BGB IC40 combination, at 0.05 µM); -37.1% in assay [17] (setting [22]); -16.8% in [17] (single agent, at 5 µM). Moreover, the inhibition was -44.1% (inactive) in assay [18] (at 0.5 µM); -33.6% in [18] (setting [20]); -51.8% in [18] (setting [21]); -57.8% in assay [18] (single agent, at 0.05 µM); -52.7% in assay [18] (single agent, at 5 µM).
